Measurements taken from PubChem BioAssay AID686979 (National Center for Advancing Translational Sciences (NCATS), 2013).
The whole screen tested about 420,000 compounds, of which about 50,000 (12%) were called active. Another 26% or so got no clear call; they are omitted. Only a selection was taken, and actives are over-represented in it overall. Values without a mark were called inactive. Calls follow the shape of the dose curve; as a rule, active = well fitted inhibition curve with a large enough effect; inconclusive = small, poorly fitted or top-dose-only effect; inactive = flat fitted curve, though single readings scatter.

Assay: qHTS for Inhibitors of human tyrosyl-DNA phosphodiesterase 1 (TDP1): qHTS in cells in presence of CPT; also: nearly all actives have a fitted effect of over 55% in size
Conditions: chicken DT40 Tdp1-/-;hTDP1 cells + 20 nM CPT, ATP luminescence, 48 h; series mostly up to 46.2 µM; activity change, negative = growth inhibition: at the top concentration
Summary of the method: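 Chicken DT40 Tdp1-/- cells stably complemented with human TDP1 were seeded at 400 cells/well in medium containing 20 nM camptothecin, exposed to pin-transferred compounds, and grown at 37 °C for at least 48 hr. Viability was read as ATP luminescence.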
% is scaled to controls: 0 for no effect and ±100 for the full control effect; potency is read from the fitted curve at half-maximal effect.

Row | Compound | activity change, negative = growth inhibition | Potency
1 | Cc1ccc(C(=O)NNC(=O)C(C)Oc2ccc3ccccc3c2)o1 (stereo not drawn) | -9.14% | –
2 | Cc1ccc2nc(NC(=O)c3nc(SCc4ccccc4F)ncc3Cl)sc2c1 | 4.39% | –
3 | Cc1nc(-c2ccc(F)cc2)c(CC(=O)N(C)CC(=O)Nc2c(C)cccc2C)s1 | 0.646% | –
4 | Cc1cc(Cl)c2oc(C(=O)N3CCC(O)(c4ccccc4)CC3)c(C)c2c1 | -22.6% | –
5 | CN(C(=O)C1CCN(c2ncnc3c2nc2n3CCCCC2)CC1)C1CCCCC1 | – | 20.6 µM (active)
6 | Cc1nn(-c2ccccn2)c2c1C(c1ccncc1)C1=C(CC(C)(C)CC1=O)N2 (stereo not drawn) | – | 29.1 µM (active)
7 | Cc1ccc(OCc2cc(C(=O)N(C)CCc3ccccc3)no2)cc1C | -13.4% | –
8 | O=C(Cc1csc(Nc2nc(=S)[nH]c3ccccc23)n1)NCCCN1CCN(c2cccc(Cl)c2)CC1 | – | 16.4 µM (active)
9 | Cc1ccc(C(NC(=O)C2CCN(CCOc3ccc(Cl)cc3Cl)CC2)c2ccccn2)cc1 (stereo not drawn) | – | 25.9 µM (active)
10 | CCN(CC)CCNCc1ccc(OCc2ccc(Cl)nc2)c(OC)c1 | -5.45% | –
11 | CCOc1cc(/C=C(\C#N)c2nc(-c3cccs3)c(NC(C)=O)s2)ccc1O | – | 2.31 µM (active)
12 | COc1ccccc1CN1CC(C(=O)NCCc2cn[nH]c2)CCC1=O (stereo not drawn) | 15.3% | –
13 | CCCn1nc(NS(=O)(=O)c2ccccc2)c2cc3cc(C)ccc3nc21 | -16.6% | –
14 | CC(C)Cc1nnc(NC(=O)CCNC(=O)c2ccccc2Cl)s1 | -10% | –
15 | COc1ccc(OC)c(S(=O)(=O)n2c([N+](=O)[O-])cnc2C)c1 | 9.62% | –
16 | O=C(COc1cc(Cl)c(Cl)cc1Cl)NCCc1ccccn1 | 2.28% | –
17 | COc1ccccc1CNC(=O)COc1ccc(C)nc1[N+](=O)[O-] | -22.6% | –
18 | O=C(CCNC(=O)c1ccccc1Cl)NCc1ccco1 | -9.02% | –
19 | COc1ccc(C(=O)OCC(=O)NCC2CCCCC2)cc1S(=O)(=O)N1CCCc2ccccc21 | -2% | –
20 | CCOC(=O)c1nnn2c3ccccc3c(=O)n(C)c12 | 23% | –
21 | Cc1ccc(C(=O)Oc2ccc(C(=S)N3CCOCC3)cc2)cc1 | -14.9% | –
22 | CCOC(=O)Cc1ncccc1C(=O)Nc1ccc(OC)cc1 | 7.57% | –
23 | Cc1cc(NC(=O)c2ccc(F)cc2)ccc1NC(=O)c1ccco1 | -1.79% | –
24 | C[C@@H]1CN(Cc2ccc3c(c2)CN(Cc2ccc(Oc4ncccn4)cc2)CCO3)C[C@H](C)O1 | -11.8% [at 9.04 µM] | –

Row | Compound | activity change, negative = growth inhibition | Potency
25 | CS(=O)(=O)n1nc(-c2ccccc2)nc1NCc1ccco1 | 8.04% | –
26 | c1ccc2c(c1)C(=NC1CCCCC1)NC2=NC1CCCCC1 | – | 18.4 µM (active)
27 | COCCCn1c(SCC(=O)Nc2oc(C)c3c(C)n[nH]c(=O)c23)nc2sc3c(c2c1=O)CCC3 | -19.5% | –
28 | COc1ccc(N(CC(=O)Nc2ccc(C)cc2C)S(=O)(=O)c2ccccc2[N+](=O)[O-])c(OC)c1 | -27.2% | –
29 | Cc1cccc(-n2c(SCC(=O)Nc3cccc(S(=O)(=O)NC4=NCCCCC4)c3)nc3ccccc3c2=O)c1C | – | 5.17 µM (active)
30 | C[C@H](CO)N1C[C@H](C)[C@@H](CN(C)C(=O)c2cnccn2)Oc2ncc(Br)cc2C1=O | -4.57% | –
31 | COc1ccc(CCNS(=O)(=O)c2cccc([N+](=O)[O-])c2)cc1 | 2.66% | –
32 | Cc1ccc(NC(=O)c2ccccn2)cc1S(=O)(=O)N1CCOCC1 | -21.4% | –
33 | COc1ccc(N(C)C(=O)C2CCN(S(=O)(=O)c3cccc4nsnc34)CC2)cc1 | -8.02% | –
34 | CCN(C[C@H]1N[C@@](CC)(C(=O)OC)[C@H]2C(=O)N(Cc3ccccc3)C(=O)[C@@H]12)S(=O)(=O)c1ccccc1 | -24% | –
35 | CC(=O)Nc1ccc(S(=O)(=O)N2CCC(C(=O)NC3CC3)CC2)cc1 | 2.36% | –
36 | COc1cccc(N2C(=O)CN(Cc3ccccc3)C2=S)c1 | -10.6% | –
37 | CN(C)CCNC(=O)Nc1cccc(Cl)c1Cl | -13.2% | –
38 | Cc1ccccc1C#CC1=CC(=O)CC(C)(C)C1 | – | 20.6 µM (active)
39 | Cn1nc(C(F)(F)F)c2cc(C(=O)N3CCOCC3)sc21 | 6.01% | –
40 | COc1cc(/C=C2\SC(=O)NC2=O)ccc1OCc1ccc(Cl)nc1 | -1.3% | –
41 | O=C(O)CCn1c(Cc2ccccc2)nc2ccccc21 | -2.09% | –
42 | COc1ccc(Cc2nnc(SCC(=O)Nc3ccc(C)c(C)c3)o2)cc1OC | -0.721% | –
43 | CCCCCc1c(-c2ccc(OC)c(OC)c2)ncn1CCc1ccccc1OC | – | 2.31 µM (active)
44 | O=S(=O)(Nc1ccc2ccccc2c1)N1CCCCC1 | -17% | –
45 | Cc1ccc(CNC(=O)C(=O)c2cn(CC(=O)N3CCCC3)c3ccccc23)cc1 | -29.5% | –
46 | COc1ccccc1NC(=O)N(O)C1(C#N)CCCCC1 | 5.21% | –
47 | COC(=O)c1ccc(COC(=O)C2CCN(S(=O)(=O)c3c(Cl)cccc3Cl)CC2)o1 | 12.1% | –
48 | COc1cccc(N(CC(=O)NC2CCCC2)C(=O)Cn2nnc(-c3ccc(C)o3)n2)c1 | 5.02% | –
